The results in this text go back to PubChem BioAssay (EPA / NIEHS).

For orientation: AC50 means the midpoint of the concentration-response curve, whichever way the signal moves.

Inconclusive results are not listed. Where a structure was tested more than once in an assay, its records may differ in their call. Activity calls are given as the source filed them. How the source made its calls, unless noted: active means hit-call score of the fitted dose curve at least 0.9, where 1 is the maximum; inconclusive means response in the unintended direction; inactive means score below 0.9.

Chain of Estrogen receptor (Homo sapiens) (P03372 whole entry, looked up): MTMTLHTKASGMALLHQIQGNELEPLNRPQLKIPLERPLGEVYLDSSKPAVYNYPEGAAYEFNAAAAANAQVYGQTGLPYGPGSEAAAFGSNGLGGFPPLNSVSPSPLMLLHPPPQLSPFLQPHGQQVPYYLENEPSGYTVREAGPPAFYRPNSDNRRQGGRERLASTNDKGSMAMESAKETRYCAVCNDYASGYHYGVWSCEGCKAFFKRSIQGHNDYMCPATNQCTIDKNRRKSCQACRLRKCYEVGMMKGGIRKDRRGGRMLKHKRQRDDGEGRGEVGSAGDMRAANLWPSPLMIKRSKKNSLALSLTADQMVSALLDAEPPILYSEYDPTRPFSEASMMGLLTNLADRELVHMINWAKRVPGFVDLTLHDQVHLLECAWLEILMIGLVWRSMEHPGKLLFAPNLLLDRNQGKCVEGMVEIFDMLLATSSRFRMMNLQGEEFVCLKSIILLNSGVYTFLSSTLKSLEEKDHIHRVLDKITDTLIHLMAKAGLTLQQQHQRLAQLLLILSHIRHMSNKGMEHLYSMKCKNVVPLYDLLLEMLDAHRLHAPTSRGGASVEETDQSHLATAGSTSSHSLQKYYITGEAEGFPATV

Tested on in the first experiment: not listed separately
The experiment is described as follows: CCTE_Shafer_MEA_acute_synchrony_index: CCTE's Neural Acute Assay for Synchrony, Shafer Lab (AID 2284027; active means hit-call score of the fitted dose curve at least 0.9, where 1 is the maximum; inactive means score below 0.9;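 further: network synchrony index of spontaneous spiking in primary rat cortical neurons on MEAs; fitted for loss of signal so actives lower synchrony relative to DMSO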). In short, it runs like this: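 Acute exposure of rat primary cortical neurons (DIV 13 or 15) at 0.03-40 uM. Synchrony index, 40 min before vs after, as % change relative to DMSO control.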
Turning to `CCC(C)(C)c1ccc(O)cc1`, the AC50 was 8.24 µM (active).
Regarding `[N-]=[N+]=[N-]`, the molecule was called inactive.
On the same count and under the same terms, the value for `Nc1ccc2ccccc2c1` was “inactive”.
Take `ClC1=C(Cl)C2(Cl)C3C(Cl)C(Cl)CC3C1(Cl)C2(Cl)Cl` (stereo unspecified): the half-maximal activity concentration (AC50) was 0.283 µM (active).
Turning to `CCOP(=S)(Oc1ccc([N+](=O)[O-])cc1)c1ccccc1` (stereo unspecified), the result was inactive.
As for `CC(C)(C)c1ccccc1OP(=O)(Oc1ccccc1)Oc1ccccc1`, the AC50 was 6.97 µM (active).
On to `ClC(Cl)(Cl)c1ccccc1`, for which the result was inactive.
As for `COP(=O)(CCC(=O)NCO)OC`, the call was inactive.
Regarding `COCCOCCO`, the outcome was inactive.
Same read-out and setting: for `CC(Cl)(Cl)C(=O)O` the value was “inactive”.
Same read-out and setting: for `CCC1(c2ccccc2)C(=O)N=C(O)NC1=O` (stereo unspecified) the value was “inactive”; for `Cc1ccc(N)cc1N`, “inactive”; for `O=C(O)C1C(C(=O)O)C2(Cl)C(Cl)=C(Cl)C1(Cl)C2(Cl)Cl` (stereo unspecified), “inactive”.
For the molecule `CCCCC(CC)COP(=O)(Oc1ccccc1)Oc1ccccc1` (stereo unspecified), the half-maximal activity concentration (AC50) is 22.1 µM (active).
`CCOc1ccc(C(C)(C)COCc2cccc(Oc3ccccc3)c2)cc1`: the AC50 is 28.1 µM (active).
The same measure, in the same setting: for `c1ccc2c(c1)Nc1ccccc1S2` the value was 20 µM (active).

The target in a further experiment is Estrogen receptor (Homo sapiens) (UniProt P03372). Put plainly: CCTE_Deisenroth_AIME_384WELL_LUC_Active: CCTE's 384-well Estrogen Receptor Transactivation Assay with AIME metabolic competence (ERTA luciferase; metabolism positive), Deisenroth Lab (AID 2284030). In short, it runs like this:
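VM7Luc4E2 breast cells were given, for 24 hours, medium pre-incubated for 2 hours with parent chemical (0.002-200 uM, 10 concentrations) and alginate-encapsulated phenobarbital/beta-naphthoflavone-induced rat hepatic S9. Luciferase gain of signal was fitted against 17beta-estradiol; n=4 or more.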
Take `CCC(C)(C)c1ccc(O)cc1`: the AC50 was 7.31 µM (active).
For `[N-]=[N+]=[N-]`, the molecule was called inactive.
For the molecule `OCC1CO1` (stereo unspecified), the molecule was called inactive.
For `c1ccc(OP(Oc2ccccc2)Oc2ccccc2)cc1`, the AC50 was 76.8 µM (active).
On the same count and under the same terms, the value for `Nc1ccc2ccccc2c1` was 13.8 µM (active).
As for `Nc1ccc(Cl)cc1`, the outcome was inactive.
As for `CCCCN(CC)C(=O)SCCC`, the molecule was called inactive.
On the same count and under the same terms, for `CCCCc1ccccc1` the value was “inactive”.
Consider `CCOP(=S)(Oc1ccc([N+](=O)[O-])cc1)c1ccccc1` (stereo unspecified), for which the AC50 is 19.6 µM (active).
Take `ClC(Cl)c1ccccc1`: the outcome was inactive.
The same measure, in the same setting: the value for `CCOC(=O)c1ccccc1C(=O)OCC` was “inactive”; that for `COCCOCCO` was “inactive”; that for `CC(Cl)(Cl)C(=O)O` was “inactive”.
With `CCCCN(CCCC)SN(C)C(=O)Oc1cccc2c1OC(C)(C)C2`, the molecule was called inactive.
Turning to `O=[N+]([O-])c1ccccc1`, the molecule was called inactive.
Same read-out and setting: the value for `CCN(CC)c1ccccc1` was “inactive”.
Turning to `CCCCc1ccc(O)cc1`, the AC50 is 26.1 µM (active).
Same read-out and setting: for `CCCCC(CC)COP(=O)(Oc1ccccc1)Oc1ccccc1` (stereo unspecified) the value was 34.1 µM (active); for `c1ccc2c(c1)Nc1ccccc1S2`, 41.3 µM (active).
As to `CCCCN(CCCC)N=O`, the call was inactive.

Tested on in another experiment: not listed separately
The experiment is described as follows: CCTE_Shafer_MEA_dev_firing_rate_mean: CCTE's Neural Network Formation Assay for Mean Firing Rate, Shafer Lab (AID 2284031; active means hit-call score of the fitted dose curve at least 0.9, where 1 is the maximum; inactive means score below 0.9;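 on AC50: curve fitted for loss of firing so AC50 reflects decreased mean firing rate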). In outline: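 Extracellular spike frequency, AUC over DIV 5–12 recordings, in rat cortical neuron MEA cultures dosed from plating; loss direction vs DMSO.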
Take `c1ccc(OP(Oc2ccccc2)Oc2ccccc2)cc1`: the call was inactive.
As to `ClC1=C(Cl)C2(Cl)C3C(Cl)C(Cl)CC3C1(Cl)C2(Cl)Cl` (stereo unspecified), the AC50 is 4.35 µM (active).
As for `CC(C)(C)c1ccccc1OP(=O)(Oc1ccccc1)Oc1ccccc1`, the molecule was called inactive.
The same measure, in the same setting: the value for `CCC1(c2ccccc2)C(=O)N=C(O)NC1=O` (stereo unspecified) was “inactive”; that for `O=C(O)C1C(C(=O)O)C2(Cl)C(Cl)=C(Cl)C1(Cl)C2(Cl)Cl` (stereo unspecified) was “inactive”; that for `CCCCC(CC)COP(=O)(Oc1ccccc1)Oc1ccccc1` (stereo unspecified) was “inactive”.
As to `CCOc1ccc(C(C)(C)COCc2cccc(Oc3ccccc3)c2)cc1`, the AC50 was 5.99 µM (active).

Tested on in a further experiment: not listed separately
The experiment is described as follows: CCTE_Shafer_MEA_dev_per_burst_spike_percent: CCTE's Neural Network Formation Assay for Percent of Spikes in a Burst, Shafer Lab (AID 2284032; active means hit-call score of the fitted dose curve at least 0.9, where 1 is the maximum; inactive means score below 0.9;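 on AC50: fitted as a decrease in burst spike percentage below DMSO baseline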). In outline: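 Value is trapezoidal AUC over recordings on days 5, 7, 9 and 12 of the well-mean fraction of spikes falling in single-electrode bursts; rat cortical cultures exposed continuously from plating, treatment renewed DIV 5 and 9, fitted downward against DMSO.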
Consider `c1ccc(OP(Oc2ccccc2)Oc2ccccc2)cc1`, for which the outcome was inactive.
With `ClC1=C(Cl)C2(Cl)C3C(Cl)C(Cl)CC3C1(Cl)C2(Cl)Cl` (stereo unspecified), the AC50 was 6.7 µM (active).
As for `CC(C)(C)c1ccccc1OP(=O)(Oc1ccccc1)Oc1ccccc1`, the AC50 was 26.2 µM (active) and the molecule was called inactive.
With `CCC1(c2ccccc2)C(=O)N=C(O)NC1=O` (stereo unspecified), the molecule was called inactive.
Still for that read-out and setting: for `O=C(O)C1C(C(=O)O)C2(Cl)C(Cl)=C(Cl)C1(Cl)C2(Cl)Cl` (stereo unspecified) the value was “inactive”; for `CCCCC(CC)COP(=O)(Oc1ccccc1)Oc1ccccc1` (stereo unspecified), “inactive”.
In the case of `CCOc1ccc(C(C)(C)COCc2cccc(Oc3ccccc3)c2)cc1`, the AC50 is 10 µM (active).

Tested on in a further experiment: not listed separately
Put plainly: CCTE_Deisenroth_AIME_384WELL_CTox_Active: Cytotoxicity Assessment (CTOX) in CCTE's 384-well Estrogen Receptor Transactivation Assay with AIME metabolic competence (metabolism positive), Deisenroth Lab (AID 2284037).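 Further: chemicals first conditioned 2 h by alginate-bound induced rat liver S9 before cells; activity means signal loss indicating cell death.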 In outline:
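Chemicals pre-incubated 2 hours with alginate-immobilised phenobarbital/beta-naphthoflavone-induced male Sprague Dawley rat liver S9, then conditioned medium applied 24 hour to VM7Luc4E2 cells. Viability by fluorogenic protease substrate; 10-point series 0.002 - 200 uM.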
For `OCC1CO1` (stereo unspecified), the outcome was inactive.
On the same count and under the same terms, the value for `c1ccc(OP(Oc2ccccc2)Oc2ccccc2)cc1` was “inactive”.
Still for that read-out and setting: the value for `Nc1ccc2ccccc2c1` was “inactive”; that for `Nc1ccc(Cl)cc1` was “inactive”; that for `CCCCN(CC)C(=O)SCCC` was “inactive”.
The same measure, in the same setting: for `CCCCc1ccccc1` the value was “inactive”; for `ClC(Cl)c1ccccc1`, “inactive”; for `CCOC(=O)c1ccccc1C(=O)OCC`, “inactive”.
Take `CCCCN(CCCC)SN(C)C(=O)Oc1cccc2c1OC(C)(C)C2`: the result was inactive.
For the molecule `O=[N+]([O-])c1ccccc1`, the result was inactive.
Still for that read-out and setting: for `CCN(CC)c1ccccc1` the value was “inactive”.
Take `CCCCc1ccc(O)cc1`: the AC50 is 158 µM (active).
For the molecule `CCCCC(CC)COP(=O)(Oc1ccccc1)Oc1ccccc1` (stereo unspecified), the molecule was called inactive.
The same measure, in the same setting: the value for `c1ccc2c(c1)Nc1ccccc1S2` was “inactive”; that for `CCCCN(CCCC)N=O` was “inactive”.

Another experiment has as its target Estrogen receptor (Homo sapiens) (UniProt P03372). Put plainly: CCTE_Deisenroth_AIME_384WELL_LUC_Inactive: CCTE's 384-well Estrogen Receptor Transactivation Assay without AIME metabolic competence (ERTA luciferase; metabolism negative), Deisenroth Lab (AID 2284038).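 Further: VM7Luc4E2 breast cells given medium preincubated 2 h with S9-free microspheres; hits raise estrogen receptor luciferase signal so potencies reflect agonists.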 In outline:
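Metabolism-negative mode: AIME lids stamped in alginate-water, no hepatic S9. 2 h chemical incubation → medium onto VM7Luc4E2 ERTA, 24 h. Readout luciferase luminescence; gain-of-signal fit vs 17beta-estradiol. Conc. 0.002 - 200 uM.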
On to `CCC(C)(C)c1ccc(O)cc1`, for which the AC50 was 1.52 µM (active).
As for `[N-]=[N+]=[N-]`, the molecule was called inactive.
In the case of `OCC1CO1` (stereo unspecified), the molecule was classed as inactive.
As to `c1ccc(OP(Oc2ccccc2)Oc2ccccc2)cc1`, the AC50 was 75.4 µM (active).
As to `Nc1ccc2ccccc2c1`, the outcome was inactive.
For `Nc1ccc(Cl)cc1`, the molecule was called inactive.
Still for that read-out and setting: the value for `CCCCN(CC)C(=O)SCCC` was “inactive”.
On to `CCCCc1ccccc1`, for which the molecule was called inactive.
Turning to `CCOP(=S)(Oc1ccc([N+](=O)[O-])cc1)c1ccccc1` (stereo unspecified), the AC50 is 15.5 µM (active).
As for `ClC(Cl)c1ccccc1`, the result was inactive.
Turning to `CCOC(=O)c1ccccc1C(=O)OCC`, the molecule was classed as inactive.
The same measure, in the same setting: the value for `COCCOCCO` was “inactive”; that for `CC(Cl)(Cl)C(=O)O` was “inactive”.
Regarding `CCCCN(CCCC)SN(C)C(=O)Oc1cccc2c1OC(C)(C)C2`, the result was inactive.
Same read-out and setting: for `O=[N+]([O-])c1ccccc1` the value was “inactive”.
On the same count and under the same terms, the value for `CCN(CC)c1ccccc1` was “inactive”.
In the case of `CCCCc1ccc(O)cc1`, the concentration at half-maximal activity (AC50) is 20.2 µM (active).
As to `CCCCC(CC)COP(=O)(Oc1ccccc1)Oc1ccccc1` (stereo unspecified), the outcome was inactive.
Consider `c1ccc2c(c1)Nc1ccccc1S2`, for which the AC50 is 27.7 µM (active).
As for `CCCCN(CCCC)N=O`, the AC50 was 85.5 µM (active).
